This is part of a sample that, as a whole, favours compounds with a hit. Of some 83,000 tested, about 20% had one in any assay.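 In brief: 96-well plates, 48 h treatment, single concentration, percent growth endpoint.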
Experiments:
Test in all cases: NCI-60 one-dose screen, 48 h (100 = growth as untreated, 0 = no growth, -100 = all killed)
Conditions in all cases: 10 µM; active means growth percent below 10; inactive means the rest
[1] = system: DU-145 prostate
[2] = system: K-562 leukemia
[3] = system: MDA-MB-231 breast
[4] = system: RXF 393 renal
[5] = system: SF-268 CNS
[6] = system: SF-295 CNS
[7] = system: SF-539 CNS
[8] = system: UACC-257 melanoma
[9] = system: M14 melanoma
[10] = system: HCT-15 colon
[11] = system: SNB-75 CNS
[12] = system: SNB-19 CNS
[13] = system: SK-MEL-5 melanoma
[14] = system: UACC-62 melanoma
[15] = system: LOX IMVI melanoma
[16] = system: SK-MEL-28 melanoma
[17] = system: HT29 colon
[18] = system: PC-3 prostate

Measured: growth

COc1cc(/C=C/C(=O)c2cc(-c3ccccc3)ccc2O)cc(OC)c1OC
inactive: [1] 91% | [2] 34% | [3] 71% | [4] 97.8% | [5] 83.2% | [6] 74.6% | [7] 80.2% | [8] 69.9% | [9] 96.7% | [10] 70% | [11] 93.1% | [12] 93.3% | [13] 51.8% | [14] 58.8% | [15] 52.6% | [16] 98.1%

Cn1c(N)c(N=Cc2ccccc2)c(=O)n(C)c1=O
inactive: [1] 124% | [2] 95.8% | [3] 98.8% | [4] 121% | [5] 110% | [6] 124% | [7] 119% | [8] 108% | [9] 98.7% | [10] 103% | [17] 101% | [11] 91.4% | [12] 105% | [18] 105% | [13] 108% | [14] 115% | [15] 104% | [16] 110%

COC(=O)c1ccc(Cn2ccc(=O)[nH]c2=O)cc1
inactive: [1] 105% | [2] 113% | [3] 99.4% | [4] 108% | [5] 119% | [6] 109% | [7] 83.8% | [8] 112% | [9] 102% | [10] 101% | [17] 99.5% | [11] 90.6% | [12] 110% | [18] 98.4% | [14] 105% | [15] 98.4% | [16] 111%

Source: PubChem BioAssay (NCI)
